According to PubChem BioAssay AID1159580 (chemical genetic matrix, 2015):
Values joined by “and” are separate entries in the source; they are usually repeats but may differ in a detail not shown here. Identical values can stand only once. Among all 5,500 compounds or so, about 2,000 (36%) were called active. Inconclusive results (about 18%) are left out. The list shows a part of the results. A number with no mark means an inactive call. Cut-off read from the data, not from the text of the source: active = normalized growth mostly below about 0.91 (no sharp cut-off); inconclusive = no clear call, values can overlap the other calls; inactive = mostly above about 0.92.

Assay: chemical genetic growth profiling, strain panel (AID 1159580);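 note: tested at 20 µM; growth read once vehicle control cultures reached saturation at 30 °C; 1 = growth at the plate median or of vehicle wells; lower values mean less growth of the strain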
Conditions: S. cerevisiae deletion strains, growth OD

Question: Which normalized growth (locus YAL013W, strain DEP1, hits give low values) does the source give for `CC1[C@H](C)OC(=O)CC(O)CC(O)CC(O)CCC(O)C(O)C[C@]2(O)CC(O)C(C(=O)O)C(CC(OC3O[C@H](C)[C@@H](O)[C@H](N)[C@@H]3O)/C=C/C=C/C=C/C=C/CC/C=C/C=C/[C@H](C)[C@H]1O)O2` (stereo partly specified) here?
Answer: 0.0554 (active)

Question: And the normalized growth (locus YAL021C, strain ccr4, hits give low values)?
Answer: 0.186 (active)

Question: And the normalized growth (locus YAL026C, strain drs2, hits give low values)?
Answer: 0.0661 (active)

Question: What about the normalized growth (locus YAL030W, strain snc1, hits give low values) of the same compound?
Answer: 0.824 (active)

Question: What about the normalized growth (locus YBL061C, strain skt5, hits give low values) of the same compound?
Answer: 0.931

Question: What about the normalized growth (locus YBR009C, strain hhf1, hits give low values) of the same compound?
Answer: 0.557 (active)

Question: What about the normalized growth (locus YBR021W, strain FUR4, hits give low values) of the same compound?
Answer: 0.369 (active)

Question: What about the normalized growth (locus YBR023C, strain chs3, hits give low values) of the same compound?
Answer: 0.918

Question: What about the normalized growth (locus YBR171W, strain sec66, hits give low values) of the same compound?
Answer: 0.0858 (active)

Question: And the normalized growth (locus YBR229C, strain ROT2, hits give low values)?
Answer: 0.206 (active)

Question: What about the normalized growth (locus YBR279W, strain paf1, hits give low values) of the same compound?
Answer: 0.982

Question: What about the normalized growth (locus YCL011C, strain gbp2, hits give low values) of the same compound?
Answer: 0.223 (active)

Question: What about the normalized growth (locus YCL016C, strain dcc1, hits give low values) of the same compound?
Answer: 0.971

Question: And the normalized growth (locus YCL029C, strain bik1, hits give low values)?
Answer: 0.425 (active)

Question: What about the normalized growth (locus YCL069W, strain vba3, hits give low values) of the same compound?
Answer: 0.849 (active)

Question: And the normalized growth (locus YCR088W, strain abp1, hits give low values)?
Answer: 0.0729 (active)

Question: And the normalized growth (locus YDL005C, strain med2, hits give low values)?
Answer: 0.953

Question: And the normalized growth (locus YDL035C, strain GPR1, hits give low values)?
Answer: 0.0678 (active)

Question: What about the normalized growth (locus YDL040C, strain nat1, hits give low values) of the same compound?
Answer: 0.995

Question: And the normalized growth (locus YDL074C, strain BRE1, hits give low values)?
Answer: 0.144 (active)

Question: What about the normalized growth (locus YDL101C, strain DUN1, hits give low values) of the same compound?
Answer: 0.188 (active)

Question: And the normalized growth (locus YDL134C, strain PPH21, hits give low values)?
Answer: 0.592 (active)

Question: What about the normalized growth (locus YDL185W, strain tfp1, hits give low values) of the same compound?
Answer: 0.0687 (active)

Question: What about the normalized growth (locus YDL192W, strain arf1, hits give low values) of the same compound?
Answer: 0.133 (active)

Question: And the normalized growth (locus YDR001C, strain nth1, hits give low values)?
Answer: 0.815 (active)

Question: What about the normalized growth (locus YDR069C, strain doa4, hits give low values) of the same compound?
Answer: 0.858 (active)

Question: What about the normalized growth (locus YDR101C, strain arx1, hits give low values) of the same compound?
Answer: 0.119 (active)

Question: And the normalized growth (locus YDR137W, strain rgp1, hits give low values)?
Answer: 0.914

Question: What about the normalized growth (locus YDR150W, strain NUM1, hits give low values) of the same compound?
Answer: 0.0676 (active)

Question: What about the normalized growth (locus YDR159W, strain sac3, hits give low values) of the same compound?
Answer: 1.04

Question: What about the normalized growth (locus YDR162C, strain NBP2, hits give low values) of the same compound?
Answer: 0.0472 (active)

Question: And the normalized growth (locus YDR195W, strain ref2)?
Answer: 0.466 (active)

Question: What about the normalized growth (locus YDR297W, strain sur2, hits give low values) of the same compound?
Answer: 0.828 (active)

Question: And the normalized growth (locus YDR318W, strain mcm21, hits give low values)?
Answer: 0.194 (active)

Question: And the normalized growth (locus YDR334W, strain swr1, hits give low values)?
Answer: 0.415 (active)

Question: And the normalized growth (locus YDR335W, strain msn5, hits give low values)?
Answer: 0.904 (active)

Question: And the normalized growth (locus YDR388W, hits give low values)?
Answer: 0.0675 (active)

Question: What about the normalized growth (locus YDR392W, strain spt3, hits give low values) of the same compound?
Answer: 1.11

Question: What about the normalized growth (locus YDR502C, strain sam2, hits give low values) of the same compound?
Answer: 0.0781 (active)

Question: What about the normalized growth (locus YEL003W, strain gim4, hits give low values) of the same compound?
Answer: 0.154 (active)

Question: And the normalized growth (locus YEL037C, strain rad23, hits give low values)?
Answer: 0.723 (active)

Question: What about the normalized growth (locus YEL061C, strain CIN8 (second series), hits give low values) of the same compound?
Answer: 0.815 (active)

Question: What about the normalized growth (locus YEL061C, strain CIN8, hits give low values) of the same compound?
Answer: 0.0554 (active)

Question: And the normalized growth (locus YER015W, strain faa2, hits give low values)?
Answer: 0.822 (active)

Question: And the normalized growth (locus YER016W, strain bim1, hits give low values)?
Answer: 0.961

Question: What about the normalized growth (locus YER110C, hits give low values) of the same compound?
Answer: 0.188 (active)

Question: What about the normalized growth (locus YER111C, strain swi4, hits give low values) of the same compound?
Answer: 0.959

Question: And the normalized growth (locus YER155C, strain BEM2 (second series), hits give low values)?
Answer: 0.633 (active)

Question: What about the normalized growth (locus YER155C, strain BEM2, hits give low values) of the same compound?
Answer: 0.122 (active)

Question: And the normalized growth (locus YER167W, strain BCK2, hits give low values)?
Answer: 0.0855 (active)

Question: What about the normalized growth (locus YFR010W, strain ubp6, hits give low values) of the same compound?
Answer: 0.137 (active)

Question: What about the normalized growth (locus YGL078C, strain dbp3, hits give low values) of the same compound?
Answer: 0.0582 (active)

Question: And the normalized growth (locus YGL086W, strain mad1, hits give low values)?
Answer: 0.124 (active)

Question: And the normalized growth (locus YGL167C, strain pmr1, hits give low values)?
Answer: 0.996

Question: What about the normalized growth (locus YGL173C, strain kem1, hits give low values) of the same compound?
Answer: 0.799 (active)

Question: And the normalized growth (locus YGL227W, strain vid30, hits give low values)?
Answer: 0.061 (active)

Question: And the normalized growth (locus YGL240W, strain doc1, hits give low values)?
Answer: 0.537 (active)

Question: What about the normalized growth (locus YGL248W, strain PDE1, hits give low values) of the same compound?
Answer: 0.646 (active)

Question: What about the normalized growth (locus YGL253W, strain hxk2, hits give low values) of the same compound?
Answer: 0.44 (active)

Question: And the normalized growth (locus YGR078C, strain PAC10, hits give low values)?
Answer: 0.0638 (active)

Question: What about the normalized growth (locus YGR135W, strain pre9, hits give low values) of the same compound?
Answer: 0.0907 (active)

Question: And the normalized growth (locus YGR229C, strain SMI1, hits give low values)?
Answer: 0.0609 (active)

Question: What about the normalized growth (locus YGR252W, strain gcn5, hits give low values) of the same compound?
Answer: 0.385 (active)

Question: And the normalized growth (locus YHR013C, strain ard1, hits give low values)?
Answer: 1.35 [resistant] (active)

Question: What about the normalized growth (locus YHR027C, strain rpn1, hits give low values) of the same compound?
Answer: 0.77 (active)

Question: What about the normalized growth (locus YHR030C, strain SLT2, hits give low values) of the same compound?
Answer: 0.179 (active) and 0.0985 (active)

Question: And the normalized growth (locus YHR079C, strain IRE1 (second series), hits give low values)?
Answer: 0.312 (active)

Question: And the normalized growth (locus YHR079C, strain IRE1, hits give low values)?
Answer: 0.102 (active)

Question: What about the normalized growth (locus YHR094C, strain hxt1, hits give low values) of the same compound?
Answer: 0.302 (active)

Question: What about the normalized growth (locus YHR129C, strain ARP1, hits give low values) of the same compound?
Answer: 0.129 (active)

Question: What about the normalized growth (locus YHR142W, strain chs7, hits give low values) of the same compound?
Answer: 0.658 (active)

Question: What about the normalized growth (locus YHR200W, strain rpn10, hits give low values) of the same compound?
Answer: 0.0755 (active)

Question: And the normalized growth (locus YIL066C, strain RNR3, hits give low values)?
Answer: 0.51 (active)

Question: What about the normalized growth (locus YIL073C, strain SPO22, hits give low values) of the same compound?
Answer: 0.987

Question: And the normalized growth (locus YIL125W, strain kgd1, hits give low values)?
Answer: 0.0583 (active)

Question: And the normalized growth (locus YIR030C, strain dcg1, hits give low values)?
Answer: 0.182 (active)

Question: And the normalized growth (locus YJL092W, strain hpr5, hits give low values)?
Answer: 0.402 (active)

Question: And the normalized growth (locus YJL095W, strain BCK1 (second series), hits give low values)?
Answer: 0.994

Question: And the normalized growth (locus YJL095W, strain BCK1, hits give low values)?
Answer: 0.567 (active) and 0.099 (active)

Question: And the normalized growth (locus YJL115W, strain asf1, hits give low values)?
Answer: 0.887 (active)

Question: What about the normalized growth (locus YJL129C, strain trk1, hits give low values) of the same compound?
Answer: 1.2 [resistant] (active)

Question: What about the normalized growth (locus YJL134W, strain LCB3, hits give low values) of the same compound?
Answer: 0.372 (active)

Question: What about the normalized growth (locus YJL154C, strain vps35, hits give low values) of the same compound?
Answer: 0.985

Question: What about the normalized growth (locus YJL164C, strain tpk1, hits give low values) of the same compound?
Answer: 0.775 (active)

Question: What about the normalized growth (locus YJL166W, strain qcr8, hits give low values) of the same compound?
Answer: 0.789 (active)

Question: And the normalized growth (locus YJL168C, strain set2, hits give low values)?
Answer: 0.199 (active)

Question: What about the normalized growth (locus YJL187C, strain SWE1 (second series), hits give low values) of the same compound?
Answer: 0.168 (active)

Question: What about the normalized growth (locus YJL187C, strain SWE1, hits give low values) of the same compound?
Answer: 0.846 (active)

Question: And the normalized growth (locus YJR043C, strain POL32, hits give low values)?
Answer: 0.0611 (active)

Question: And the normalized growth (locus YJR066W, strain TOR1, hits give low values)?
Answer: 0.0213 (active)

Question: What about the normalized growth (locus YJR075W, strain HOC1, hits give low values) of the same compound?
Answer: 0.0672 (active)
